Results published in the antibiotic and cytotoxicity screens of Wong et al. (2023).
The campaign covered roughly 39,000 compounds. About 1,500 (3.8%) were called active. The entries come from a sample that favours actives as a whole.

The compounds below were run on HSkMC (human skeletal muscle cells) (assay: cytotoxicity call (relative viability < 0.9)). Details: 10 µM.
In the case of `O=C(Nc1ccc(C(F)(F)F)cc1)Nc1ccc2c(c1)[C@@H]1C[C@@H](CC(=O)N3CCc4ccccc4C3)O[C@H](CO)[C@@H]1O2`, the cytotoxicity call is reported as “inactive”.
In the case of `O=C(C[C@@H]1CC[C@@H]2[C@H](COC[C@@H](O)CN2C(=O)c2cnccn2)O1)N1CCN(c2ccccc2)CC1`, the cytotoxicity call is reported as “inactive”.
For `C[C@H](CO)N1C[C@H](C)[C@@H](CN(C)C(=O)Cc2ccccn2)Oc2cc(C#Cc3ccccc3)ccc2S1(=O)=O`, the cytotoxicity call was “inactive”.
In the case of `C[C@H](CO)N1C[C@H](C)[C@H](CN(C)C(=O)NC2CCCCC2)Oc2ccc(NC(=O)C3CC3)cc2CC1=O`, the cytotoxicity call is reported as “inactive”.
For `C[C@@H]1CN([C@H](C)CO)C(=O)c2cc(NS(=O)(=O)c3ccccc3)ccc2O[C@@H]1CN(C)S(C)(=O)=O`, the cytotoxicity call was “inactive”.
With `O=C(O)c1ccc(O)c(O)c1O` the cytotoxicity call was “inactive”.
In the case of `C[C@H](CO)N1C[C@H](C)[C@@H](CN(C)Cc2ccc(-c3ccccc3)cc2)Oc2ccc(NC(=O)Cc3cn(C)c4ccccc34)cc2C1=O`, the cytotoxicity call is reported as “inactive”.
For `C[C@H](CO)N1C[C@H](C)[C@H](CN(C)C(=O)Nc2ccc(C(F)(F)F)cc2)OCCCC[C@H](C)Oc2ccc(NC(=O)c3ccccc3)cc2C1=O`, the cytotoxicity call was “inactive”.
With `C[C@@H]1CN([C@@H](C)CO)C(=O)c2cccc(NC(=O)c3nc4ccccc4s3)c2O[C@H]1CN(C)S(=O)(=O)c1cn(C)cn1` the cytotoxicity call was “inactive”.
With `C[C@H]1CN([C@@H](C)CO)C(=O)c2cc(NC(=O)C3CC3)ccc2O[C@H]1CN(C)Cc1ccc(Oc2ccccc2)cc1` the cytotoxicity call was “inactive”.
`COc1ccc2cc(C(C)C(=O)O)ccc2c1` (configuration not stated) was tested, and the cytotoxicity call was “inactive”.
In the case of `C[C@@H]1CCCCO[C@H](CN(C)Cc2ccc(C(F)(F)F)cc2)[C@H](C)CN([C@H](C)CO)C(=O)c2cc(NS(=O)(=O)c3ccc(Cl)cc3)ccc2O1`, the cytotoxicity call is reported as “inactive”.
`COc1ccc(NC(=O)Nc2ccc3c(c2)CC(=O)N([C@@H](C)CO)C[C@H](C)[C@H](CN(C)Cc2ccc(C(F)(F)F)cc2)O3)cc1` was tested, and the cytotoxicity call was “active”.
In the case of `COc1ccc(NC(=O)Nc2ccc3c(c2)C(=O)N([C@@H](C)CO)C[C@@H](C)[C@@H](CN(C)S(=O)(=O)c2cccs2)OCCCC[C@H](C)O3)cc1`, the cytotoxicity call is reported as “inactive”.
For `C[C@@H]1CN([C@H](C)CO)C(=O)c2cc(NC(=O)NC3CCCCC3)ccc2O[C@@H](C)CCCCO[C@@H]1CN(C)CC1CCCCC1`, the cytotoxicity call was “inactive”.
`O=C(/C=C/c1ccc(CNc2ccc([C@H]3O[C@@H](CSc4ccncc4)C[C@H](c4ccccc4)O3)cc2)cc1)NO` was tested, and the cytotoxicity call was “active”.
With `C[C@@H]1CN([C@H](C)CO)S(=O)(=O)c2ccc(-c3cncnc3)cc2O[C@H]1CN(C)C(=O)Cc1ccncc1` the cytotoxicity call was “inactive”.
In the case of `COc1ccc2c3c([nH]c2c1)[C@H](CO)N(CC1CCCCC1)C[C@]13CCN(CC1)C(=O)Nc1cccc(c1)F`, the cytotoxicity call is reported as “inactive”.
`COc1ccc(CN(C)C[C@H]2Oc3ccc(NC(=O)Nc4cccc5ccccc45)cc3CC(=O)N([C@H](C)CO)C[C@H]2C)cc1` was tested, and the cytotoxicity call was “active”.
`COCC(=O)N[C@@H]1C[C@H](CO)[C@H](O)C1` was tested, and the cytotoxicity call was “inactive”.
With `C[C@H](CO)N1C[C@H](C)[C@H](CN(C)Cc2ccc(Oc3ccccc3)cc2)Oc2ccc(NC(=O)c3ccncc3)cc2C1=O` the cytotoxicity call was “inactive”.
`C[C@@H]1CCCCO[C@@H](CN(C)CC2CCCCC2)[C@@H](C)CN([C@H](C)CO)C(=O)c2cc(NC(=O)Nc3ccc(C(F)(F)F)cc3)ccc2O1` was tested, and the cytotoxicity call was “active”.
With `C[C@]12CC[C@@H]3[C@]4(C=C[C@@]5(C=C4C(=O)C4CCCCC4)C[C@@H](O)CC[C@]35C)[C@@H]1CC[C@@]2(O)CN1CCC(n2c(=O)[nH]c3ccccc32)CC1` the cytotoxicity call was “inactive”.
With `C[C@H]1CCCCO[C@@H](CN(C)Cc2ccncc2)[C@@H](C)CN([C@@H](C)CO)C(=O)c2cc(NC(=O)C3CCCCC3)ccc2O1` the cytotoxicity call was “inactive”.
`C[C@@H]1CN([C@@H](C)CO)C(=O)c2cc(NC(=O)Nc3ccc4c(c3)OCO4)ccc2O[C@@H](C)CCCCO[C@H]1CN(C)Cc1ccc(C(F)(F)F)cc1` was tested, and the cytotoxicity call was “inactive”.
`CC1=C(CCC(=O)O)c2cc3[nH]c(cc4nc(cc5[nH]c(cc1n2)c(C)c5C(C)O)C(C)=C4C(C)O)c(C)c3CCC(=O)O` (configuration not stated) was tested, and the cytotoxicity call was “inactive”.
With `C[C@H]1CN([C@@H](C)CO)C(=O)c2cc(NC(=O)Nc3cccc4ccccc34)ccc2O[C@@H]1CN(C)Cc1ccc(Oc2ccccc2)cc1` the cytotoxicity call was “inactive”.
For `COc1cccc(NC(=O)N(C)C[C@@H]2Oc3cc(C#Cc4ccncc4)ccc3S(=O)(=O)N([C@H](C)CO)C[C@@H]2C)c1`, the cytotoxicity call was “inactive”.
With `C[C@H]1CN([C@@H](C)CO)C(=O)c2c(c3ccccc3n2C)-c2ccccc2CO[C@@H]1CN(C)Cc1ccccc1C(F)(F)F` the cytotoxicity call was “active”.
`C[C@@H]1CN([C@@H](C)CO)C(=O)Cc2cc(NC(=O)Cc3cn(C)c4ccccc34)ccc2O[C@@H]1CN(C)Cc1ccc(-c2ccccc2)cc1` was tested, and the cytotoxicity call was “inactive”.
In the case of `C[C@@H]1CN([C@@H](C)CO)C(=O)c2cccc(NC(=O)Nc3ccc4c(c3)OCO4)c2O[C@H]1CN(C)Cc1ccc(C(F)(F)F)cc1`, the cytotoxicity call is reported as “active”.
With `O=C(CCCCCNC(=O)OCc1ccc(CO[C@@H]2C[C@H](c3ccc(C(F)(F)F)cc3)C=C(C(=O)N3CCN(Cc4ccc5c(c4)OCO5)CC3)O2)cc1)NO` the cytotoxicity call was “inactive”.
`C[C@H]1CN([C@@H](C)CO)C(=O)Cc2cc(NS(=O)(=O)c3ccc(F)cc3)ccc2O[C@@H]1CN(C)Cc1ccc(Oc2ccccc2)cc1` was tested, and the cytotoxicity call was “inactive”.
With `COc1ccc(NC(=O)N(C)C[C@H]2OCCCC[C@@H](C)Oc3ccc(NC(=O)Nc4ccc(C(F)(F)F)cc4)cc3C(=O)N([C@@H](C)CO)C[C@H]2C)cc1` the cytotoxicity call was “inactive”.
For `COc1ccc(-c2cc(=O)c3c(O)cc(O[C@@H]4O[C@H](CO[C@H]5O[C@H](C)[C@@H](O)[C@H](O)[C@@H]5O)[C@@H](O)[C@H](O)[C@H]4O)cc3o2)cc1O`, the cytotoxicity call was “inactive”.
With `CN1C(=O)c2cc(NC(=O)Nc3ccccc3F)ccc2OC[C@@H]2O[C@H](CC(=O)NCc3ccc(-c4ccccc4)cc3)CC[C@H]21` the cytotoxicity call was “inactive”.
`COc1ccc(NC(=O)N(C)C[C@H]2OCCCC[C@@H](C)Oc3ccc(NS(=O)(=O)c4ccc(Cl)cc4)cc3C(=O)N([C@@H](C)CO)C[C@@H]2C)cc1` was tested, and the cytotoxicity call was “inactive”.
For `COc1ccc(S(=O)(=O)Nc2ccc3c(c2)CC(=O)N([C@@H](C)CO)C[C@@H](C)[C@@H](CN(C)C(=O)Nc2c(C)noc2C)O3)cc1`, the cytotoxicity call was “inactive”.
`COc1ccc(S(=O)(=O)N(C)C[C@@H]2Oc3ccc(NC(=O)CCCN(C)C)cc3CC(=O)N([C@@H](C)CO)C[C@@H]2C)cc1` was tested, and the cytotoxicity call was “inactive”.
`COC(=O)CCc1ccc(OC)cc1O` was tested, and the cytotoxicity call was “inactive”.
With `C[C@@H]1CN([C@@H](C)CO)C(=O)c2cc(NC(=O)Nc3ccc(C(F)(F)F)cc3)ccc2O[C@@H]1CN(C)CC1CCCCC1` the cytotoxicity call was “active”.
For `Cc1nn(C)cc1NC(=O)C[C@@H]1CC[C@H]2[C@H](COc3ccc(NC(=O)C4CCOCC4)cc3C(=O)N2C)O1`, the cytotoxicity call was “inactive”.
With `CN(C)C(=O)c1ccc(-c2cccc(-c3nc(C(=O)NCc4ccccc4)cc4c3[C@H](CCO)N([S@@](=O)C(C)(C)C)C4)c2)cc1` the cytotoxicity call was “inactive”.
In the case of `C[C@H]1CN([C@@H](C)CO)C(=O)c2cc(NC(=O)CCC(F)(F)F)ccc2O[C@@H]1CN(C)C(=O)Nc1ccc(C(F)(F)F)cc1`, the cytotoxicity call is reported as “inactive”.
For `CN(C)C(=O)c1cccc(-c2ccc3n(c2=O)C[C@H]2[C@H](CO)[C@@H](C(=O)NCC4CC4)N[C@@H]32)c1`, the cytotoxicity call was “inactive”.
For `C[C@@H]1CN([C@H](C)CO)C(=O)Cc2cc(NC(=O)Nc3ccccc3)ccc2O[C@@H]1CN(C)Cc1ccc(Oc2ccccc2)cc1`, the cytotoxicity call was “active”.
In the case of `CC(C)NC(=O)Nc1ccc2c(c1)C(=O)N([C@H](C)CO)C[C@H](C)[C@@H](CN(C)S(C)(=O)=O)OCCCC[C@@H](C)O2`, the cytotoxicity call is reported as “inactive”.
With `Cc1noc(C)c1S(=O)(=O)N(C)C[C@H]1Oc2ccc(NC(=O)Cc3ccccc3)cc2CC(=O)N([C@H](C)CO)C[C@H]1C` the cytotoxicity call was “inactive”.
In the case of `O=C(C[C@H]1C[C@H]2c3cc(NC(=O)NC4CCCC4)ccc3O[C@H]2[C@@H](CO)O1)NCc1ccc(-c2ccccc2)cc1`, the cytotoxicity call is reported as “inactive”.
In the case of `CC1(C)C(=O)C=CC2(C)C1CC(=O)C1(C)C2CCC2(C)C(c3ccoc3)OC(=O)C3OC321` (configuration not stated), the cytotoxicity call is reported as “inactive”.
In the case of `O=C(C[C@@H]1C[C@@H]2c3cc(NS(=O)(=O)c4ccccc4)ccc3O[C@@H]2[C@H](CO)O1)NCC(F)(F)F`, the cytotoxicity call is reported as “inactive”.
For `Cc1ccc(S(=O)(=O)N(C)C[C@@H]2Oc3ccc(NC(=O)Nc4ccc(C(F)(F)F)cc4)cc3CC(=O)N([C@@H](C)CO)C[C@@H]2C)cc1`, the cytotoxicity call was “active”.
For `C[C@@H]1CN([C@@H](C)CO)C(=O)c2cc(NC(=O)Nc3ccccc3)ccc2O[C@H]1CN(C)C(=O)Nc1ccc(C(F)(F)F)cc1`, the cytotoxicity call was “inactive”.
With `CCOc1ccc(S(N)(=O)=O)cc1` the cytotoxicity call was “inactive”.
`COc1ccc(CN(C)C[C@@H]2OCCCC[C@H](C)Oc3ccc(NC(=O)Nc4ccc(C(F)(F)F)cc4)cc3C(=O)N([C@H](C)CO)C[C@@H]2C)cc1` was tested, and the cytotoxicity call was “active”.
`C[C@@H]1CCCCO[C@@H](CN(C)Cc2ccc(Cl)c(Cl)c2)[C@H](C)CN([C@@H](C)CO)C(=O)c2cc(N(C)C)ccc2O1` was tested, and the cytotoxicity call was “inactive”.
`CN(C)CCCNC(=O)C[C@@H]1CC[C@H](NS(=O)(=O)c2ccccc2)[C@@H](CO)O1` was tested, and the cytotoxicity call was “inactive”.
`O=C(CN1CCOCC1)NCC[C@@H]1CC[C@@H](NC(=O)Cc2ccccn2)[C@H](CO)O1` was tested, and the cytotoxicity call was “inactive”.
For `Cc1noc(C)c1NC(=O)N(C)C[C@@H]1OCCCC[C@@H](C)Oc2ccc(NC(=O)Nc3ccccc3)cc2C(=O)N([C@@H](C)CO)C[C@@H]1C`, the cytotoxicity call was “inactive”.
In the case of `Cc1ccc(S(=O)(=O)Nc2ccc3c(c2)C(=O)N([C@H](C)CO)C[C@@H](C)[C@H](CN(C)CC2CCCCC2)OCCCC[C@@H](C)O3)cc1`, the cytotoxicity call is reported as “inactive”.
For `C[C@@H]1CCCCO[C@@H](CN(C)Cc2ccc(C(=O)Nc3ccccc3N)cc2)[C@@H](C)CN([C@H](C)CO)C(=O)c2cc(NC(=O)Nc3ccc(F)cc3)ccc2O1`, the cytotoxicity call was “inactive”.
In the case of `C[C@@H]1CN([C@@H](C)CO)C(=O)c2cc(NC(=O)Nc3ccc(F)cc3)ccc2O[C@H]1CN(C)S(=O)(=O)c1cn(C)cn1`, the cytotoxicity call is reported as “inactive”.
`C[C@H](CO)N1C[C@H](C)[C@@H](CN(C)S(=O)(=O)c2cccs2)Oc2ccc(NS(=O)(=O)c3cccs3)cc2CC1=O` was tested, and the cytotoxicity call was “inactive”.
In the case of `C[C@@H]1CCCCO[C@@H](CN(C)C(=O)c2ccccc2)[C@@H](C)CN([C@H](C)CO)C(=O)c2cc(NC(=O)Nc3ccc(C(F)(F)F)cc3)ccc2O1`, the cytotoxicity call is reported as “inactive”.
`O=C(O)CCNC(=O)c1cncc(O)c1` was tested, and the cytotoxicity call was “inactive”.
With `CN1CCN(C(=O)C[C@H]2C[C@H]3c4cc(NC(=O)c5ccc6c(c5)OCO6)ccc4O[C@H]3[C@@H](CO)O2)CC1` the cytotoxicity call was “inactive”.
For `C[C@H](NC(=O)C[C@H]1C[C@H]2c3cc(NC(=O)Nc4ccc(C(F)(F)F)cc4)ccc3O[C@H]2[C@H](CO)O1)c1ccccc1`, the cytotoxicity call was “inactive”.
